In the supplement of paper PMC8371130:
Structures can show the parent of a compound that is named as a salt.

Test system: HL-1
Assay: relative cell viability (CellTiter-Glo) vs DMSO control (% of DMSO control); higher = more viable cells
Outline: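 In 384-well plates, 1000 HL-1 mouse atrial cardiomyocytes per well were plated with compounds at 40, 200, 1000 or 5000 nM in 0.01% DMSO. Hypoxia at 1% O2 for 48 h began one day later and was followed by 24 h of reoxygenation, with parallel plates held in normoxia. CellTiter-Glo luminescence gave cell viability relative to vehicle-treated control cells.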

[1] = oxygen condition: hypoxia 48 h (1% O2) + reoxygenation 24 h, 40 nM
[2] = oxygen condition: hypoxia 48 h (1% O2) + reoxygenation 24 h, 200 nM
[3] = oxygen condition: hypoxia 48 h (1% O2) + reoxygenation 24 h, 1000 nM
[4] = oxygen condition: hypoxia 48 h (1% O2) + reoxygenation 24 h, 5000 nM
[5] = oxygen condition: normoxia 72 h, 40 nM
[6] = oxygen condition: normoxia 72 h, 200 nM
[7] = oxygen condition: normoxia 72 h, 1000 nM
[8] = oxygen condition: normoxia 72 h, 5000 nM

`NCC(=O)CCC(=O)O` [5-Aminolevulinic acid hydrochloride] showed a relative cell viability [1] of 101, a relative cell viability [2] of 104 and a relative cell viability [3] of 105. It also gave a relative cell viability [4] of 110, a relative cell viability [5] of 99.8 and a relative cell viability [6] of 102. The relative cell viability [7] was 100 and the relative cell viability [8] was 113.
`CC(C)OC(=O)C(C(=O)OC(C)C)=C1SC=CS1` [Malotilate] was tested, and the relative cell viability [1] was 89.7, the relative cell viability [2] was 105 and the relative cell viability [3] was 115. It also gave a relative cell viability [4] of 109, a relative cell viability [5] of 102 and a relative cell viability [6] of 104. It also gave a relative cell viability [7] of 111 and a relative cell viability [8] of 109.
`CCOC(=O)C1=C(COCCN)NC(C)=C(C(=O)OC)C1c1ccccc1Cl` (stereo unspecified) [Amlodipine besylate] showed a relative cell viability [1] of 88, a relative cell viability [2] of 102 and a relative cell viability [3] of 102. It also gave a relative cell viability [4] of 105, a relative cell viability [5] of 103 and a relative cell viability [6] of 105. It also gave a relative cell viability [7] of 106 and a relative cell viability [8] of 102.
With `O=C(CCCN1CCC(O)(c2ccc(Cl)cc2)CC1)c1ccc(F)cc1` [Haloperidol] the relative cell viability [1] was 101, the relative cell viability [2] was 99.4 and the relative cell viability [3] was 102. For the same compound, the relative cell viability [4] was 101, the relative cell viability [5] was 92.8 and the relative cell viability [6] was 98. It also gave a relative cell viability [7] of 100 and a relative cell viability [8] of 98.5.
Work on `C[C@]12CC[C@@H]3c4ccc(O)cc4C[C@@H](CCCCCCCCC[S+]([O-])CCCC(F)(F)C(F)(F)F)[C@H]3[C@@H]1CC[C@@H]2O` (stereo partly specified) [Fulvestrant] yielded a relative cell viability [1] of 102, a relative cell viability [2] of 113 and a relative cell viability [3] of 110. It also gave a relative cell viability [4] of 122, a relative cell viability [5] of 111 and a relative cell viability [6] of 117. It also gave a relative cell viability [7] of 122 and a relative cell viability [8] of 135.
In the case of `CC(C)(C)NC(=O)[C@H]1CC[C@H]2[C@@H]3CC[C@H]4NC(=O)C=C[C@]4(C)[C@H]3CC[C@]12C` [Finasteride], the relative cell viability [1] was 100, the relative cell viability [2] was 106 and the relative cell viability [3] was 106. The relative cell viability [4] was 117, the relative cell viability [5] was 115 and the relative cell viability [6] was 110. It also gave a relative cell viability [7] of 111 and a relative cell viability [8] of 113.
Compound `COc1ccc([C@H]2CNC(=O)C2)cc1OC1CCCC1` [S-(+)-Rolipram] has a relative cell viability [1] of 103, a relative cell viability [2] of 92.3 and a relative cell viability [3] of 89.4. For the same compound, the relative cell viability [4] was 90.4, the relative cell viability [5] was 95.6 and the relative cell viability [6] was 101. The relative cell viability [7] was 98.7 and the relative cell viability [8] was 103.
`CCCC(CCC)C(=O)O[C@H]1C[C@H]2CC[C@@H](C1)[N+]2(C)C` [Anisotropine Methylbromide] was tested, and the relative cell viability [1] was 104, the relative cell viability [2] was 101 and the relative cell viability [3] was 93.2. For the same compound, the relative cell viability [4] was 97.8, the relative cell viability [5] was 96.3 and the relative cell viability [6] was 93.7. For the same compound, the relative cell viability [7] was 84.7 and the relative cell viability [8] was 109.
`CS(=O)(=O)CCNCc1ccc(-c2ccc3ncnc(Nc4ccc(OCc5cccc(F)c5)c(Cl)c4)c3c2)o1` [Lapatinib Ditosylate] showed a relative cell viability [1] of 107, a relative cell viability [2] of 116 and a relative cell viability [3] of 116. The relative cell viability [4] was 84.4, the relative cell viability [5] was 107 and the relative cell viability [6] was 115. It also gave a relative cell viability [7] of 122 and a relative cell viability [8] of 61.7.
With `COc1ccccc1OCC(O)CN1CCN(CC(=O)Nc2c(C)cccc2C)CC1` (stereo unspecified) [Ranolazine] the relative cell viability [1] was 85, the relative cell viability [2] was 102 and the relative cell viability [3] was 98. The relative cell viability [4] was 112, the relative cell viability [5] was 105 and the relative cell viability [6] was 102. It also gave a relative cell viability [7] of 107 and a relative cell viability [8] of 118.
Work on `CNCCC(Oc1ccc(C(F)(F)F)cc1)c1ccccc1` (stereo unspecified) [Fluoxetine  HCl] yielded a relative cell viability [1] of 103, a relative cell viability [2] of 109 and a relative cell viability [3] of 114. It also gave a relative cell viability [4] of 110, a relative cell viability [5] of 104 and a relative cell viability [6] of 114. It also gave a relative cell viability [7] of 106 and a relative cell viability [8] of 114.
`CNC(=C[N+](=O)[O-])NCCSCc1csc(CN(C)C)n1` [Nizatidine] gave a relative cell viability [1] of 108, a relative cell viability [2] of 104 and a relative cell viability [3] of 106. For the same compound, the relative cell viability [4] was 95.7, the relative cell viability [5] was 115 and the relative cell viability [6] was 104. It also gave a relative cell viability [7] of 106 and a relative cell viability [8] of 85.
With `CN(C)CCC(c1ccccc1)c1ccccn1` (stereo unspecified) [Pheniramine Maleate] the relative cell viability [1] was 102, the relative cell viability [2] was 103 and the relative cell viability [3] was 104. For the same compound, the relative cell viability [4] was 117, the relative cell viability [5] was 105 and the relative cell viability [6] was 101. It also gave a relative cell viability [7] of 104 and a relative cell viability [8] of 113.
In the case of `O=C(NCCN1CCOCC1)c1ccc(Cl)cc1` [Moclobemide], the relative cell viability [1] was 113, the relative cell viability [2] was 111 and the relative cell viability [3] was 102. The relative cell viability [4] was 120, the relative cell viability [5] was 108 and the relative cell viability [6] was 100. It also gave a relative cell viability [7] of 119 and a relative cell viability [8] of 121.
In the case of `O=C1O[C@H]([C@@H](O)CO)C([O-])=C1O.[Na+]` [Sodium ascorbate], the relative cell viability [1] was 99.7, the relative cell viability [2] was 101 and the relative cell viability [3] was 106. For the same compound, the relative cell viability [4] was 117, the relative cell viability [5] was 98.8 and the relative cell viability [6] was 103. It also gave a relative cell viability [7] of 102 and a relative cell viability [8] of 114.
`CCCCC(=O)O[C@H]1CC[C@H]2[C@@H]3CCc4cc(O)ccc4[C@H]3CC[C@]12C` [Estradiol valerate] was tested, and the relative cell viability [1] was 100, the relative cell viability [2] was 103 and the relative cell viability [3] was 108. It also gave a relative cell viability [4] of 108, a relative cell viability [5] of 98.8 and a relative cell viability [6] of 103. For the same compound, the relative cell viability [7] was 102 and the relative cell viability [8] was 118.
`Cc1cccc(N(C)C(=S)Oc2ccc3ccccc3c2)c1` [Tolnaftate] was tested, and the relative cell viability [1] was 91.4, the relative cell viability [2] was 102 and the relative cell viability [3] was 100. For the same compound, the relative cell viability [4] was 105, the relative cell viability [5] was 102 and the relative cell viability [6] was 101. For the same compound, the relative cell viability [7] was 105 and the relative cell viability [8] was 103.
For `O=C(O)C(=O)O.[NH-][C@@H]1CCCC[C@H]1[NH-].[Pt+2]` [Oxaliplatin], the relative cell viability [1] was 99.8, the relative cell viability [2] was 102 and the relative cell viability [3] was 109. It also gave a relative cell viability [4] of 114, a relative cell viability [5] of 97.4 and a relative cell viability [6] of 107. It also gave a relative cell viability [7] of 105 and a relative cell viability [8] of 122.
`O=C(O)c1cn(C2CC2)c2cc(N3CCNCC3)c(F)cc2c1=O` [Ciprofloxacin] was tested, and the relative cell viability [1] was 107, the relative cell viability [2] was 100 and the relative cell viability [3] was 99.7. The relative cell viability [4] was 121, the relative cell viability [5] was 97.4 and the relative cell viability [6] was 99.2. The relative cell viability [7] was 107 and the relative cell viability [8] was 121.
For `Cc1onc(-c2ccccc2Cl)c1C(=O)N[C@@H]1C(=O)N2[C@@H]1SC(C)(C)[C@@H]2C(=O)O` [Cloxacillin sodium], the relative cell viability [1] was 96, the relative cell viability [2] was 106 and the relative cell viability [3] was 106. It also gave a relative cell viability [4] of 107, a relative cell viability [5] of 101 and a relative cell viability [6] of 102. The relative cell viability [7] was 102 and the relative cell viability [8] was 100.
`CO[C@H]1C[C@@H]2CC[C@@H](C)[C@@](O)(O2)C(=O)C(=O)N2CCCC[C@H]2C(=O)O[C@H]([C@H](C)C[C@@H]2CC[C@@H](OCCO)[C@H](OC)C2)CC(=O)[C@H](C)/C=C(\C)[C@@H](O)[C@@H](OC)C(=O)[C@H](C)C[C@H](C)/C=C/C=C/C=C/1C` [Everolimus] was tested, and the relative cell viability [1] was 79.5, the relative cell viability [2] was 75 and the relative cell viability [3] was 73.9. The relative cell viability [4] was 87.5, the relative cell viability [5] was 70.4 and the relative cell viability [6] was 66.9. It also gave a relative cell viability [7] of 66.5 and a relative cell viability [8] of 69.7.
`CC(C)n1c(/C=C/C(O)CC(O)CC(=O)O)c(-c2ccc(F)cc2)c2ccccc21` (stereo unspecified) [Fluvastatin sodium] showed a relative cell viability [1] of 88.9, a relative cell viability [2] of 57.3 and a relative cell viability [3] of 17.3. The relative cell viability [4] was 3.7, the relative cell viability [5] was 101 and the relative cell viability [6] was 83.5. For the same compound, the relative cell viability [7] was 28.6 and the relative cell viability [8] was 4.76.
